HCT116 bCat-KO – beta-catenin-lacking colon tumor cell growth suppression; viability, % at 10 µM; HCT116 beta-catenin knockout viability, CellTiter-Glo, 60 h; hits give low values; AID 818; actives 1.5% (n = 140,000);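 active means viability at or under a set limit, the compound median less 4 SD, cut at about 6% in these data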;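 further: 0% = Hyamine 1622 control at 20 µM and 100% = untreated cell control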
p97 inhibitor – human p97 ATPase inhibition. inhibition, % at 8 µM. recombinant p97 ATPase, Kinase-Glo ATP luminescence, 3 h. actives 0.42% (n = 220,000); in the data active means inhibition above about 15%;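 further: 0% = DMSO vehicle and 100% = wells lacking enzyme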
Target sequence (P55072 whole entry, looked up): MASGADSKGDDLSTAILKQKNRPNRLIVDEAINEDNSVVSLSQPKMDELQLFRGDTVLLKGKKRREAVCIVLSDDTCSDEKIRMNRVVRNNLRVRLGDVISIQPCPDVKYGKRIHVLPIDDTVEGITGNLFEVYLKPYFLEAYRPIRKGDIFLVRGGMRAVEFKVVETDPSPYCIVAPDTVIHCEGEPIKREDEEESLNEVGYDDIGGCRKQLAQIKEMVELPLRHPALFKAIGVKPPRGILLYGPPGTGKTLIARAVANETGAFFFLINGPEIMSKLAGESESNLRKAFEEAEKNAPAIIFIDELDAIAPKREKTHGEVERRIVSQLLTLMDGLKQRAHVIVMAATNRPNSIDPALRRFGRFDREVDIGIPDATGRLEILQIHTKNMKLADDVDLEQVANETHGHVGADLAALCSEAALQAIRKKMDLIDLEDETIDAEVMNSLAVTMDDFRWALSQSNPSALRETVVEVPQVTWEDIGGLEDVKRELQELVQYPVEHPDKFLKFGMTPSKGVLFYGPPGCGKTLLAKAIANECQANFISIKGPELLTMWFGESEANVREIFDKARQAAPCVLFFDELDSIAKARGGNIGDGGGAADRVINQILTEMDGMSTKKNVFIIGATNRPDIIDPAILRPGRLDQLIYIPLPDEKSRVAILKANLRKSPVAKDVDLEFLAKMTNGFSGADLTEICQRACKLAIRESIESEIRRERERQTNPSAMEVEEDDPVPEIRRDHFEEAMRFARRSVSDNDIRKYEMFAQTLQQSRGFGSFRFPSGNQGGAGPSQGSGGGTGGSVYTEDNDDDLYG
ROMK mod – modulators of human ROMK potassium channel; B-score at 10 µM; Tet-inducible ROMK, thallium flux fluorescence; actives lie on both sides; actives 2% (n = 130,000);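 active means signal ratio slope over the read window, or its plate-corrected B-score, at least 3 SD from the plate mean, either direction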;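 further: B-score of the F/F0 ratio slope over 7 to 12 s after thallium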
Lmaj promast – Leishmania major promastigote growth inhibition; Leishmania major promastigotes, resazurin fluorescence viability; inhibition, % at 10 µM; actives 9% (n = 200,000); in the data active means inhibition above about 50%;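 further: promastigotes grown with compound for 44 hours at 28 °C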
Insulin prom inh – TRM-6 insulin promoter activity inhibition | TRM-6 cells (human fetal islet line), insulin promoter-eGFP reporter, imaging; reporter expression induced with tamoxifen | actives 0.9% (n = 130,000) | inhibition, % at 2 µM;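 active means inhibition above the mean plus 3 SD, with well images judged a real hit on visual review, cut at about 60% in these data, passing the limit was not always enough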
HCT116 PTEN-null – suppresses growth of cells with PTEN deletion; viability, % at 10 µM; actives 1.2% (n = 140,000); AID 827; HCT116 PTEN-null viability, CellTiter-Glo, 60 h; hits give low values;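 active means viability at or below a set limit, 4 SD under the median of all tested compounds, cut at about 3.7% in these data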;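 further: PTEN knockout HCT116 line with beta catenin targeted HCT116 as companion control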
* marks the source's active call; other numbers are inactive results; . = no result given. Only some compounds are listed: those with a hit (about 10% of all), similar ones and a draw of the others.

SMILES	HCT116 bCat-KO	p97 inhibitor	ROMK mod	Lmaj promast	Insulin prom inh	HCT116 PTEN-null
CCOc1ccc(/C(CC)=N/NC(=O)C2(C)CC2(Br)Br)cc1 (centres undefined)	83.0	5.8	.	58.0*	33.3	79.3
CCN(CC(=O)N1CCc2ccccc2C1)S(=O)(=O)c1ccc2ccccc2c1	88.4	-7.9	-2.96	-2.9	3.9	94.4
CCNC(=O)c1cc2c(=O)n3cccc(C)c3nc2n(CCc2ccccc2)c1=N	4.8*	5.5	-2.38	27.4	0.0	6.0
COc1ccc(C2=CC(=O)CC(c3ccccc3)C2)cc1 (centres undefined)	.	2.9	-1.56	59.1*	.	.
c1ccc(-c2nnc(-c3ccccc3)o2)cc1	97.3	-6.0	.	0.8	-4.7	90.0
O=C(c1cc(-c2ccncc2)nc2ccc(Cl)cc12)N1CCN(Cc2ccc3c(c2)OCO3)CC1	.	0.9	-1.17	81.3*	.	.
O=C(NC1CCCC1)c1ccccc1OCc1ccccc1	.	0.5	-1.37	-2.0	-54.5	.
C=CCN1C(=O)N/C(=C/c2ccc(N3CCOCC3)o2)C1=O	24.2	1.1	-3.79*	6.9	-203.4	19.4
COc1ccc(O)c(C(=O)CC(=O)c2ccc(F)cc2)c1	67.8	-3.3	.	52.5*	.	56.8
COc1ccc(N(C(C)=O)S(=O)(=O)c2cccc3cccnc23)cc1	91.2	-3.3	-0.294	54.1*	-38.5	90.6
CC(C)CCN1CCN(Cc2cccc(C(F)(F)F)c2)CC1CCO (centres undefined)	.	-0.4	-2	92.4*	.	.
Nc1nc(-c2ccccn2)nc(N)c1Cc1c(F)cccc1Cl	.	3.3	.	100.6*	.	.
Cc1cc(C)c2c(c1)-c1c(ssc1=S)C(C)(C)N2C(=O)CN1C(=O)c2ccccc2C1=O	78.7	1.0	0.00142	97.0*	-41.7	70.2
O=c1c2ccccc2nnn1-c1ccc(Br)cc1	.	4.9	-1.13	.	.	.
Cc1ccc(C2=NC3(CCCC3)N=C2SCC(=O)Nc2ccc3c(c2)OCCO3)cc1	60.3	3.4	1.66	72.9*	38.1	61.2
Oc1ccc(Cl)cc1-c1cc(-c2cccc(Br)c2)n[nH]1	7.9	-2.2	0.687	99.2*	-17.4	15.0
CCOC(=O)C1CCN(Cc2cc(C(C)C)c(O)c(C(C)C)c2)CC1	.	-3.2	-0.908	58.5*	-30.2	.
COC(=O)C1=C(C)N(c2ccc(Cl)c(Cl)c2)C(=O)C1	3.6*	-0.6	.	80.4*	69.2	3.6*
O=C(NC1CCCCC1)c1cc(F)cc2c1OCOC2	.	6.5	.	.	.	.
Cc1ccc(Cl)cc1N1CCN(C(=O)Cc2ccc(-n3c(=O)[nH]c4ccsc4c3=O)cc2)CC1	71.4	8.8	.	56.7*	4.0	67.5
Cc1ccc(F)cc1NC(=O)c1c(-c2ccccc2)noc1C	70.8	-2.0	.	0.3	.	70.7
COc1ccc(C(=O)Nc2c(-c3cccs3)c(=O)c3ccccc3n2C)cc1	.	5.4	.	.	.	.
CC(C)CNC(=O)CCc1nc(-c2ccccc2)no1	.	0.9	.	.	.	.
O=C(N[C@@H](Cc1ccccc1)c1nc2ccccc2[nH]1)c1cc([N+](=O)[O-])ccc1Cl	81.2	8.6	.	89.5*	-17.9	75.0
Nc1c(C(=O)c2ccccc2)sc2nsc(SCCN3CCCC3)c12	.	3.0	.	.	.	.
SMILES	HCT116 bCat-KO	p97 inhibitor	ROMK mod	Lmaj promast	Insulin prom inh	HCT116 PTEN-null
CN1CCN(/C=N/C2=C(C#N)C(c3ccccc3)C3=C(CC(C)(C)CC3=O)O2)CC1 (centres undefined)	105.1	-3.3	.	75.2*	40.0	100.6
NC(=S)N=Nc1c(O)n(Cc2ccc(F)cc2)c2ccccc12	82.2	2.5	.	-4.0	.	86.5
Cc1ccc2nc(SCC(=O)N(CC(C)C)c3c(N)n(Cc4ccccc4)c(=O)[nH]c3=O)[nH]c2c1	.	0.2	.	.	.	.
Cc1ccc2nc(/C(C#N)=N/O)[nH]c2c1	87.7	-1.9	.	-10.8	-13.8	107.3
Cc1cc(NCc2ccccc2)nc2ccccc12	57.1	0.7	-1.57	53.3*	-197.1	55.4
CCOc1ccc(C(=O)N[C@H](C(=O)Nc2cccc(S(=O)(=O)N3CCCCC3)c2)C(C)C)cc1	59.9	3.2	-0.574	97.1*	-160.5	71.1
Cn1c(=O)[nH]c2ccc([N+](=O)[O-])nc21	96.4	3.5	.	-1.9	-47.7	93.4
COCCNCCCOc1ccc(C)cc1Br	.	1.4	0.0241	28.4	.	.
COc1ccc(OC)c(S(=O)(=O)N2CCCc3ccccc32)c1	64.5	-5.6	-2	100.0*	30.6	76.8
O=C(N/N=C/c1ccco1)c1cccc(N2Cc3ccccc3C2)c1	.	4.4	.	-10.5	.	.
CC1=CC(C)(C)Nc2ccc(OC(=O)C(Cc3ccccc3)N3C(=O)c4ccccc4C3=O)cc21 (centres undefined)	55.8	3.5	0.249	98.8*	30.0	54.9
CCCCN1C(=O)/C(=C/C=C2\Oc3ccccc3N2CC)SC1=S	.	4.8	.	-2.2	.	.
Oc1ccc(Br)cc1C=Nc1ccc(Cl)cc1	.	4.9	0.411	11.7	-18.2	.
Cc1cnc(C(=O)N2CCN(c3ccc(C(F)(F)F)cn3)CC2)cn1	.	-8.3	.	.	.	.
O=C(C1CCN(c2nnc(-n3cccc3)s2)CC1)N1CCN(c2cccc(C(F)(F)F)c2)CC1	67.2	5.9	-0.00527	-2.4	28.6	63.9
COc1cccc(C(=O)N(c2ccc(C)cc2)C2C=CS(=O)(=O)C2)c1 (centres undefined)	.	1.9	0.0599	-7.2	-33.3	.
Cc1cccc(C(=O)O/N=C/c2c(N3CCOCC3)n(C)c3ccccc23)c1	33.2	1.3	.	98.9*	.	16.4
COc1ccc(CN=C2NN=C(c3cccc(OC)c3)CS2)cc1	.	2.9	0.545	87.5*	.	.
N[C@@H](Cc1ccc(O)cc1)c1nnc([C@H](CO)NC(=O)C2CCNCC2)o1	.	2.1	.	-2.1	.	.
Cc1noc(/C=C/c2cccs2)c1S(=O)(=O)N1CCC(C(=O)NCCCN2CCC(C)CC2)CC1	.	-1.9	-1.05	90.4*	.	.
COc1ccc(OCc2cc(C(=O)O)c(C)o2)cc1	.	0.1	.	.	.	.
CC1CC(C)(C)NC(=S)N1CCCC(=O)Nc1ccccc1F (centres undefined)	.	4.1	0.893	-1.5	40.0	.
COC(=O)[C@@H](Cc1c[nH]c2ccccc12)NC(=O)c1cc(=O)[nH]c2ccccc12	.	6.0	-0.831	.	.	.
Cc1ccc2oc3c(c(=O)c2c1)C(c1cccc(Br)c1)N(Cc1ccco1)C3=O (centres undefined)	56.4	-3.9	0.428	6.1	17.1	28.2
CC(C)Cc1nc2ccccc2[nH]1	.	5.0	.	.	.	.
Cc1ccc(CNC(=O)NC23CC4CC(CC(C4)C2)C3)cc1	88.6	3.9	-0.111	1.4	-64.3	89.1
C/C(=N/N1CCN(Cc2cccc3ccccc23)CC1)c1ccco1	.	-3.6	-0.951	.	.	.
